The whole screen tested about 5,500 compounds, of which about 2,000 (36%) were called active. About 18% were inconclusive and are not listed. Rule as the data show it: active = normalized growth mostly below about 0.91 (no sharp cut-off); inconclusive = no clear call, values can overlap the other calls; inactive = mostly above about 0.92. Some of the results follow.
Experiment: chemical genetic growth profiling, strain panel (AID 1159580);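 also: tested at 20 µM; growth read once vehicle control cultures reached saturation at 30 °C; 1 = growth at the plate median or of vehicle wells; lower values mean less growth of the strain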
Settings: growth OD
[1] = S. cerevisiae deletion strains, locus YCL061C, strain MRC1, stronger effect = lower value
[2] = S. cerevisiae deletion strains, locus YHR030C, strain SLT2, stronger effect = lower value
[3] = S. cerevisiae deletion strains, locus YJL187C, strain SWE1, stronger effect = lower value

Measured: normalized growth

CNS(=O)(=O)c1cc(Br)ccc1S(=O)c1ccccc1C(=O)O (stereo not given)
active: S. cerevisiae deletion strains, locus YML094W, strain GIM5, stronger effect = lower value 1.15 [resistant]
inactive: S. cerevisiae deletion strains, locus YAL013W, strain DEP1, stronger effect = lower value 1 | S. cerevisiae deletion strains, locus YBR229C, strain ROT2, stronger effect = lower value 1 | [1] 1 | S. cerevisiae deletion strains, locus YDL101C, strain DUN1, stronger effect = lower value 1.05 | S. cerevisiae deletion strains, locus YDR150W, strain NUM1, stronger effect = lower value 1.01 | S. cerevisiae deletion strains, locus YEL061C, strain CIN8, stronger effect = lower value 1.02 | S. cerevisiae deletion strains, locus YGR078C, strain PAC10, stronger effect = lower value 1.01 | [2] 0.98 | S. cerevisiae deletion strains, locus YHR087W, strain rtc3, stronger effect = lower value 1.03 | [3] 1 | S. cerevisiae deletion strains, locus YJR043C, strain POL32, stronger effect = lower value 1 | S. cerevisiae deletion strains, locus YJR075W, strain HOC1, stronger effect = lower value 0.997 | S. cerevisiae deletion strains, locus YKL190W, strain CNB1, stronger effect = lower value 0.982 | S. cerevisiae deletion strains, locus YLR039C, strain RIC1, stronger effect = lower value 1.01 | S. cerevisiae deletion strains, locus YLR058C, strain SHM2 (second series), stronger effect = lower value 0.992 | S. cerevisiae deletion strains, locus YLR085C, strain ARP6, stronger effect = lower value 0.983 | S. cerevisiae deletion strains, locus YLR262C, strain YPT6, stronger effect = lower value 1.02 | S. cerevisiae deletion strains, locus YMR219W, strain ESC1, stronger effect = lower value 1.01 | S. cerevisiae deletion strains, locus YMR263W, strain SAP30, stronger effect = lower value 0.984 | S. cerevisiae deletion strains, locus YMR307W, strain GAS1, stronger effect = lower value 0.942 | S. cerevisiae deletion strains, locus YNL153C, strain GIM3, stronger effect = lower value 1.03 | S. cerevisiae deletion strains, locus YNL298W, strain CLA4 (second series), stronger effect = lower value 0.995 | S. cerevisiae deletion strains, locus YNL322C, strain KRE1, stronger effect = lower value 1.01 | S. cerevisiae deletion strains, locus YNR030W, strain Alg12, stronger effect = lower value 1.03 | S. cerevisiae deletion strains, locus YOL006C, strain TOP1, stronger effect = lower value 0.975 | S. cerevisiae deletion strains, locus YPL055C, strain LGE1, stronger effect = lower value 1.04 | S. cerevisiae deletion strains, locus YPL241C, strain CIN2, stronger effect = lower value 1.04 | S. cerevisiae deletion strains, locus YPR135W, strain CTF4, stronger effect = lower value 1.15 | S. cerevisiae strains, strain wild type, stronger effect = lower value 0.968

CC(=O)NS(=O)(=O)c1ccc(NC(=O)c2ccccc2C(=O)O)cc1
inactive: S. cerevisiae deletion strains, locus YAL021C, strain ccr4, stronger effect = lower value 1.01 | S. cerevisiae deletion strains, locus YAL026C, strain drs2, stronger effect = lower value 1.02 | S. cerevisiae deletion strains, locus YAL030W, strain snc1, stronger effect = lower value 1.02 | S. cerevisiae deletion strains, locus YBL061C, strain skt5, stronger effect = lower value 1.01 | S. cerevisiae deletion strains, locus YBR009C, strain hhf1, stronger effect = lower value 1.03 | S. cerevisiae deletion strains, locus YBR023C, strain chs3, stronger effect = lower value 1.02 | S. cerevisiae deletion strains, locus YBR171W, strain sec66, stronger effect = lower value 1.04 | S. cerevisiae deletion strains, locus YBR231C, strain swc5, stronger effect = lower value 1.01 | S. cerevisiae deletion strains, locus YBR279W, strain paf1, stronger effect = lower value 1.02 | S. cerevisiae deletion strains, locus YCL011C, strain gbp2, stronger effect = lower value 1.01 | S. cerevisiae deletion strains, locus YCL016C, strain dcc1, stronger effect = lower value 1.02 | [1] 1.02 | S. cerevisiae deletion strains, locus YCL069W, strain vba3, stronger effect = lower value 1.02 | S. cerevisiae deletion strains, locus YCR088W, strain abp1, stronger effect = lower value 1.01 | S. cerevisiae deletion strains, locus YDL005C, strain med2, stronger effect = lower value 1.02 | S. cerevisiae deletion strains, locus YDL040C, strain nat1, stronger effect = lower value 1.02 | S. cerevisiae deletion strains, locus YDR001C, strain nth1, stronger effect = lower value 1.01 | S. cerevisiae deletion strains, locus YDR069C, strain doa4, stronger effect = lower value 1.02 | S. cerevisiae deletion strains, locus YDR137W, strain rgp1, stronger effect = lower value 1.04 | S. cerevisiae deletion strains, locus YDR159W, strain sac3, stronger effect = lower value 1.04 | S. cerevisiae deletion strains, locus YDR195W, strain ref2 1.01 | S. cerevisiae deletion strains, locus YDR297W, strain sur2, stronger effect = lower value 1.01 | S. cerevisiae deletion strains, locus YDR334W, strain swr1, stronger effect = lower value 1.01 | S. cerevisiae deletion strains, locus YDR335W, strain msn5, stronger effect = lower value 1.01 | S. cerevisiae deletion strains, locus YDR392W, strain spt3, stronger effect = lower value 1.01 | S. cerevisiae deletion strains, locus YEL003W, strain gim4, stronger effect = lower value 1.01 | S. cerevisiae deletion strains, locus YEL037C, strain rad23, stronger effect = lower value 1.01 | S. cerevisiae deletion strains, locus YEL061C, strain CIN8 (second series), stronger effect = lower value 1.02 | S. cerevisiae deletion strains, locus YER015W, strain faa2, stronger effect = lower value 1.02 | S. cerevisiae deletion strains, locus YER016W, strain bim1, stronger effect = lower value 1.02 | S. cerevisiae deletion strains, locus YER111C, strain swi4, stronger effect = lower value 1.02 | S. cerevisiae deletion strains, locus YER155C, strain BEM2 (second series), stronger effect = lower value 1.05 | S. cerevisiae deletion strains, locus YFR010W, strain ubp6, stronger effect = lower value 1.02 | S. cerevisiae deletion strains, locus YGL167C, strain pmr1, stronger effect = lower value 1.02 | S. cerevisiae deletion strains, locus YGL173C, strain kem1, stronger effect = lower value 1.02 | S. cerevisiae deletion strains, locus YGL227W, strain vid30, stronger effect = lower value 1.02 | S. cerevisiae deletion strains, locus YGL240W, strain doc1, stronger effect = lower value 1.01 | S. cerevisiae deletion strains, locus YGL253W, strain hxk2, stronger effect = lower value 1.02 | S. cerevisiae deletion strains, locus YHR013C, strain ard1, stronger effect = lower value 1.02 | S. cerevisiae deletion strains, locus YHR027C, strain rpn1, stronger effect = lower value 1.02 | [2] 0.958 | S. cerevisiae deletion strains, locus YHR079C, strain IRE1, stronger effect = lower value 0.969 | S. cerevisiae deletion strains, locus YHR142W, strain chs7, stronger effect = lower value 1.04 | S. cerevisiae deletion strains, locus YJL092W, strain hpr5, stronger effect = lower value 1.01 | S. cerevisiae deletion strains, locus YJL095W, strain BCK1 (second series), stronger effect = lower value 1.02 | S. cerevisiae deletion strains, locus YJL095W, strain BCK1, stronger effect = lower value 0.972 | S. cerevisiae deletion strains, locus YJL115W, strain asf1, stronger effect = lower value 1.02 | S. cerevisiae deletion strains, locus YJL129C, strain trk1, stronger effect = lower value 1.03 | S. cerevisiae deletion strains, locus YJL154C, strain vps35, stronger effect = lower value 1.02 | S. cerevisiae deletion strains, locus YJL164C, strain tpk1, stronger effect = lower value 1.01 | S. cerevisiae deletion strains, locus YJL166W, strain qcr8, stronger effect = lower value 1.02 | [3] 1.01 | S. cerevisiae deletion strains, locus YJR066W, strain TOR1, stronger effect = lower value 0.949 | S. cerevisiae deletion strains, locus YKL160W, strain elf1, stronger effect = lower value 1.02 | S. cerevisiae deletion strains, locus YKR026C, strain gcn3, stronger effect = lower value 1 | S. cerevisiae deletion strains, locus YKR091W, strain srl3, stronger effect = lower value 1.01 | S. cerevisiae deletion strains, locus YLL001W, strain dnm1, stronger effect = lower value 1.01 | S. cerevisiae deletion strains, locus YLL026W, stronger effect = lower value 1.02 | S. cerevisiae deletion strains, locus YLL041C, strain sdh2, stronger effect = lower value 1.02 | S. cerevisiae deletion strains, locus YLR027C, strain aat2, stronger effect = lower value 1.02 | S. cerevisiae deletion strains, locus YLR113W, strain HOG1, stronger effect = lower value 0.976 | S. cerevisiae deletion strains, locus YLR221C, strain rsa3, stronger effect = lower value 1.02 | S. cerevisiae deletion strains, locus YLR258W, strain gsy2, stronger effect = lower value 1.01 | S. cerevisiae deletion strains, locus YLR262C, strain YPT6 (second series), stronger effect = lower value 1.03 | S. cerevisiae deletion strains, locus YLR320W, strain mms22, stronger effect = lower value 1.03 | S. cerevisiae deletion strains, locus YLR342W, strain FKS1, stronger effect = lower value 1.01 | S. cerevisiae deletion strains, locus YLR357W, strain rsc2, stronger effect = lower value 1.05 | S. cerevisiae deletion strains, locus YLR370C, strain arc18, stronger effect = lower value 1.02 | S. cerevisiae deletion strains, locus YLR384C, strain iki3, stronger effect = lower value 1.03 | S. cerevisiae deletion strains, locus YML120C, strain ndi1, stronger effect = lower value 1.01 | S. cerevisiae deletion strains, locus YMR058W, strain fet3, stronger effect = lower value 1.04 | S. cerevisiae deletion strains, locus YMR125W, strain sto1, stronger effect = lower value 1.03 | S. cerevisiae deletion strains, locus YMR129W, stronger effect = lower value 1.03 | S. cerevisiae deletion strains, locus YMR205C, strain PFK2, stronger effect = lower value 1.02 | S. cerevisiae deletion strains, locus YMR231W, strain pep5, stronger effect = lower value 1.02 | S. cerevisiae deletion strains, locus YNL071W, strain lat1, stronger effect = lower value 1.02 | S. cerevisiae deletion strains, locus YNL183C, strain NPR1, stronger effect = lower value 0.91 | S. cerevisiae deletion strains, locus YNL209W, strain ssb2, stronger effect = lower value 1.02 | S. cerevisiae deletion strains, locus YNL248C, strain rpa49, stronger effect = lower value 1.02 | S. cerevisiae deletion strains, locus YNL322C, strain KRE1 (second series), stronger effect = lower value 1.01 | S. cerevisiae deletion strains, locus YNR049C, strain mso1, stronger effect = lower value 1.01 | S. cerevisiae deletion strains, locus YOR001W, strain rrp6, stronger effect = lower value 1.02 | S. cerevisiae deletion strains, locus YOR070C, strain gyp1, stronger effect = lower value 1.01 | S. cerevisiae deletion strains, locus YOR080W, strain dia2, stronger effect = lower value 1.01 | S. cerevisiae deletion strains, locus YOR083W, strain WHI5, stronger effect = lower value 1.01 | S. cerevisiae deletion strains, locus YOR106W, strain vam3, stronger effect = lower value 1.03 | S. cerevisiae deletion strains, locus YOR231W, strain MKK1, stronger effect = lower value 0.953 | S. cerevisiae deletion strains, locus YOR265W, strain rbl2, stronger effect = lower value 1.03 | S. cerevisiae deletion strains, locus YOR270C, strain vph1, stronger effect = lower value 1.05 | S. cerevisiae deletion strains, locus YOR290C, strain snf2, stronger effect = lower value 1.04 | S. cerevisiae deletion strains, locus YPL051W, strain arl3, stronger effect = lower value 1.03 | S. cerevisiae deletion strains, locus YPL078C, strain atp4, stronger effect = lower value 1.02 | S. cerevisiae deletion strains, locus YPL106C, strain sse1, stronger effect = lower value 0.991 | S. cerevisiae deletion strains, locus YPL240C, strain hsp82, stronger effect = lower value 1.01 | S. cerevisiae deletion strains, locus YPL256C, strain CLN2, stronger effect = lower value 0.975
